Data reported in PubChem BioAssay (Tox21).
A number with no mark means an inactive call. The source made the active and inactive calls. Calls follow the shape of the dose curve; as a rule, active = well fitted curve in the direction sought with a large enough effect in the repeat runs; inconclusive = weak or mixed curves; inactive = flat fitted curve, though single readings scatter.

Assay: qHTS assay to test for compound auto fluorescence at 590 nm (red) in HepG2 cell free culture (AID 720684)
Conditions: cell-free medium autofluorescence, red 540/590 nm; series mostly up to 46 µM; fluorescence, % of Rose Bengal: at the top concentration
From the text: U.S. Tox21 Program National Center for Advancing Translational Sciences [NCATS] NIH Chemical Genomics Center [NCGC] U.S. Environmental Protection Agency [EPA] National Institutes of Environmental Health Sciences [NIEHS] National Toxicology Program [NTP] U.S. Food and Drug Administration [FDA] Tox21 Assay Overview: Compound auto fluorescence often interferes with screening of the compound library against various biological targets and signaling pathways. Some of these compounds may have fluorophoric properties. Such properties may interfere with the assay outputs resulting in false positives and/or negatives. To decrease such complications and ensure the compound activities are relevant in terms of biological response, the Tox21 10K compound library was screened for auto fluorescence. From the fluorophores used as reporter signals in our screening assays, the auto fluorescence equivalencies of compounds against three fluorophores have been evaluated: Triamterene, Fluorescein and Rose Bengal sodium for blue, green and red fluorescence, respectively. The fluorescence intensities were measured using Excitation/Emission wavelengths at 405/460nm, 485/535nm and 540/590nm for blue, green and red labels, respectively. This assay includes the red fluorescence data.
Tox21 Assay Protocol Summary: 5 uL of culture medium (MEM containing 10% FBS) per well was dispensed into black wall/clear bottom 1536-well plates using a Multidrop Combi Dispenser (ThermoFisher Scientific, Waltham, MA). After 23 nL compound or DMSO vehicle was transferred into assay plate by a pintool work station (Kalypsys, San Diego, CA), fluorescence intensities in the assay plates were measured by an Envision (PerkinElmer, Shelton, CT) plate reader using three labels for measuring blue, green and red fluorescence at […] 460, 535 and 590nm respectively.
% is scaled to controls: 0 for no effect and ±100 for the full control effect.

Compared with `OCCCC1CCCCC1`, `O=C1OC(=O)C2CCCCC12` (stereo not given) is lower in “fluorescence, % of Rose Bengal” value: 0.0783% [at 91.3 µM] for the first, -0.397% [at 91.3 µM] for the second.

Going from `ClC(Cl)(Br)Br` to `CC(=O)c1ccccc1O`, the “fluorescence, % of Rose Bengal” value rises from 0.0212% [at 91.3 µM] to 0.0348% [at 91.3 µM].

Compared with `COCCCOCCCOC`, `CCCCCCCCCCCC` is lower in “fluorescence, % of Rose Bengal” value: -0.0132% [at 91.3 µM] for the first, -0.0305% [at 91.3 µM] for the second.

First: CCOC(=O)C(=O)OCC
Second: COC(=O)CC(C)=O
The “fluorescence, % of Rose Bengal” value of the first is lower: -0.31% [at 91.3 µM] for the first, -0.099% [at 91.3 µM] for the second.

Going from `CCC(=O)OC(C)c1ccccc1` (stereo not given) to `OC1CCCCC1c1ccccc1` (stereo not given), the “fluorescence, % of Rose Bengal” value rises from -0.144% [at 91.3 µM] to -0.0833% [at 91.3 µM].

Compared with `COC(C)(C)CCCC(C)CC=O` (stereo not given), `CCCCCCCCS(=O)(=O)Cl` is higher in “fluorescence, % of Rose Bengal” value: 0.0014% [at 91.3 µM] for the first, 0.0426% [at 91.3 µM] for the second.

First: Nc1ccccc1S(=O)(=O)O
Second: CC(=O)Nc1ccc(S(N)(=O)=O)cc1
The “fluorescence, % of Rose Bengal” value of the first is lower: -0.332% [at 91.3 µM] for the first, -0.115% [at 91.3 µM] for the second.

First: C=CCS(=O)(=O)O
Second: NC(=O)c1ccc([N+](=O)[O-])cc1
The “fluorescence, % of Rose Bengal” value of the first is lower: -0.12% [at 91.3 µM] for the first, -0.0301% [at 91.3 µM] for the second.

With `O=c1cc(-c2ccccc2)oc2ccccc12` the outcome was “inactive”.
For `CC(C)NCC(O)c1ccc(NS(C)(=O)=O)cc1` (stereo not given), the outcome was “inactive”.
For `COC(=O)c1c(Cl)c(Cl)c(C(=O)OC)c(Cl)c1Cl`, the outcome was “inactive”.
For `COCCc1ccc(OCC(O)CNC(C)C)cc1` (stereo not given), the outcome was “inactive”.
In the case of `CCOC(=O)Nc1ccc(NCc2ccc(F)cc2)nc1N`, the outcome is reported as “inactive”.
In the case of `CO[Si](CCCOCC1CO1)(OC)OC` (stereo not given), the outcome is reported as “inactive”.
With `COC(=O)C1=C(C)NC(C)=C(C(=O)OC)C1c1ccccc1[N+](=O)[O-]` the outcome was “inactive”.

Compared with `C[N+](C)(C)CCCCCC[N+](C)(C)C`, `CC(=O)N(CC(O)CO)c1c(I)c(C(=O)NCCO)c(I)c(C(=O)NCC(O)CO)c1I` (stereo not given) is higher in “fluorescence, % of Rose Bengal” value: -0.339% for the first, -0.205% for the second.

Going from `CN1CC(=O)NC1=N` to `Cc1cccn2c(=O)c(-c3nnn[nH]3)cnc12`, the “fluorescence, % of Rose Bengal” value rises from -0.16% to -0.0625%.

First: NC(CSCC(=O)O)C(=O)O (stereo not given)
Second: C[C@](N)(Cc1ccc(O)cc1)C(=O)O
The “fluorescence, % of Rose Bengal” value of the first is lower: -0.279% for the first, -0.143% for the second.

Compared with `O=C(CCCN1CCN(c2ccccn2)CC1)c1ccc(F)cc1`, `O=C(CCCN1CCC(O)(c2cccc(C(F)(F)F)c2)CC1)c1ccc(F)cc1` is higher in “fluorescence, % of Rose Bengal” value: -0.0726% for the first, 0.0253% for the second.

First: CCOC(=O)[C@H](CCc1ccccc1)N[C@@H](C)C(=O)N1[C@H](C(=O)O)C[C@@H]2CCC[C@@H]21
Second: CO[C@]12C[C@@H](COC(=O)c3cncc(Br)c3)CN(C)[C@@H]1Cc1cn(C)c3cccc2c13
The “fluorescence, % of Rose Bengal” value of the first is lower: -0.0118% for the first, 0.0569% for the second.

Compared with `Cc1nc2c([nH]1)c(=O)n(C)c(=O)n2Cc1ccco1`, `CN1CCC(=C2c3ccccc3CC(=O)c3sccc32)CC1` is higher in “fluorescence, % of Rose Bengal” value: -0.0428% for the first, 0.574% for the second.

First: N=C(N)c1ccc2cc(OC(=O)c3ccc(N=C(N)N)cc3)ccc2c1
Second: CN1CCN(c2cc3c(cc2F)c(=O)c(C(=O)O)cn3-c2ccc(F)cc2)CC1
The “fluorescence, % of Rose Bengal” value of the first is higher: 0.563% for the first, 0.458% for the second.

Compared with `NCCc1cnc[nH]1`, `NC(=O)c1cn(Cc2c(F)cccc2F)nn1` is higher in “fluorescence, % of Rose Bengal” value: -0.171% for the first, -0.109% for the second.

For `CC[N+](C)(C)c1cccc(O)c1`, the “fluorescence, % of Rose Bengal” value was -0.314% [at 18.6 µM].
